TDP1 cell CPT – qHTS for Inhibitors of human tyrosyl-DNA phosphodiesterase 1 (TDP1): qHTS in cells in presence of CPT; chicken DT40 Tdp1-/-;hTDP1 cells + 20 nM CPT, ATP luminescence, 48 h; Potency, µM (top dose mostly 46.2 µM), actives largely listed as inhibitors; 12% of 420,000 active; also: nearly all actives have a fitted effect of over 55% in size
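Cell growth measured by CellTiter-Glo luminescence after a minimum 48 h, 37 C compound exposure with 20 nM CPT in Tdp1-knockout DT40 cells stably expressing hTDP1, seeded 400/well; qHTS titration format.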
HT1080 IDH1KD tx – qHTS for induction of synthetic lethality in tumor cells producing 2HG: qHTS for the HT-1080-IDH1KD cell line; HT-1080 IDH1 knockdown viability, ATP luminescence, 48 h; Potency, µM (series often up to 46.1 µM), actives largely listed as cytotoxic; 2% of 360,000 active; AID 686971, 2013
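Knockdown cells (IDH1KD HT-1080) received compounds 2 h after plating at 750 cells/well and were kept 48 h at 37 °C in 5% FBS RPMI. A CellTiter-Glo luminescence read gave % activity for curve fitting.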
IL1B secr inh – qHTS for Inhibitors of Inflammasome Signaling: IL-1-beta AlphaLISA Primary Screen. activity change, % at 57.5 µM. THP-1 LPS/ATP IL-1B secretion, AlphaLISA, 16 h; hits give low values. AID 743279, 2014. 4.7% of 360,000 active; in the data active = activity change below about -50%; inconclusive = mostly about -30% to -49%
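Secreted IL-1B measured by AlphaLISA bead assay after 16 h compound exposure of THP-1 cells; compounds (final up to 57.5 uM) added 1 h before LPS (250 ng/mL) and ATP (1.25 mM) stimulation; lower signal means less secretion.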
HT1080-NT tox – qHTS for induction of synthetic lethality in tumor cells producing 2HG: qHTS for the HT-1080-NT fibrosarcoma cell line; 1.6% of 360,000 active; AID 686970, 2013; Potency, µM (series often up to 46.1 µM), hits mostly cytotoxic; HT-1080-NT fibrosarcoma viability, CellTiter-Glo ATP luminescence, 48 h;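 also: NT is the 2HG producing partner of a matched IDH1 knockdown line; nearly all actives have a fitted effect of over 55% in size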
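Luminescent CellTiter-Glo readout after 48 hours of compound exposure at 37 degrees C defined viability of HT-1080-NT cells. Activity was normalized to DMSO wells and cell-free media wells; concentration-response curves were fitted and assigned curve classes.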
DT40 TDP1 no CPT – qHTS for Inhibitors of human tyrosyl-DNA phosphodiesterase 1 (TDP1): qHTS in cells in absence of CPT. 15% of 420,000 active. Potency, µM (titrated, usually from 46.2 µM), actives largely listed as inhibitors. DT40 Tdp1-/- hTDP1 cells, no CPT, ATP luminescence, 48 h. AID 686978, 2013; also: nearly all actives have a fitted effect of over 55% in size
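Growth kinetics read by CellTiter-Glo luminescence after ≥48 hr at 37 °C. Cells: DT40 Tdp1-/- stably carrying human TDP1, 400 per well, compound exposure in the absence of CPT (DMSO vehicle).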
Hits are given with their value; n = inactive; u = inconclusive; x = no result shown; ! = not confirmed by another sample; [ ] = another dose, or the depositor's remark. A selection: hits, their analogues and other compounds. The true share with any hit is near 19%. Unless noted, calls follow the shape of the dose curve; as a rule, active = well fitted curve in the direction sought with a large enough effect; inconclusive = small, poorly fitted or top-dose-only effect, or another doubt; inactive = no such curve, though single readings can be large; an effect the other way counts as inactive or inconclusive.

SMILES	TDP1 cell CPT	HT1080 IDH1KD tx	IL1B secr inh	HT1080-NT tox	DT40 TDP1 no CPT
CC1(C)Cc2ccccc2/C(=C/C(=O)N2CCCCCC2)N1	16µM	u	n	n	26µM
COc1ccccc1C#CC1=CC(=O)CC(C)(C)C1	16.4µM	n	u	n	9.2µM
CSc1cccc(-n2ccc(=O)c(C)c2C)c1	n	n	n	n	n
N#Cc1ccsc1NC(=O)CN(Cc1ccccc1)Cc1ccccc1	21µM	n	n	n	15µM
Oc1ccc(/C(Cc2ccc3ccccc3n2)=N\Nc2ccccc2)c(O)c1	u	u	-98	u	23µM
CCO[C@H]1OC(C(=O)N2CCN(Cc3ccc4c(c3)OCO4)CC2)=C[C@@H](c2ccc(C(F)(F)F)cc2)[C@@H]1CCCO	18µM	u	-77	n	23µM
O=C(N/N=C/c1ccc(O)c(O)c1O)/C(=C/c1ccc([N+](=O)[O-])cc1)NC(=O)c1ccccc1	4.61µM	14.6µM	n	u	5.8µM
COc1ccc(-n2cnc3scc(-c4ccccc4)c3c2=O)cc1	n	n	n	n	u
Cn1cc(C(c2ccccn2)c2cn(C)c3ccccc23)c2ccccc21	u	u	n	u	u
c1ccc(-c2ccc(CN3CCSCC3)cc2)cc1	u	n	n	n	n
CNc1snc(C)c1C(=O)OCC(=O)c1ccc(Cl)cc1	13µM	u	n	n	9.2µM
O=C(CCc1ccccc1)Nc1cccnc1	n	n	n	n	n
CCOC(=O)c1nc2sc3c(c2c(=O)n1C(C)C(=O)OCC)CCCC3 (stereo unspecified)	10µM	n	u	n	u
O=C(O)c1ccccc1-c1ncc(-c2ccccc2)o1	n	n	n	n	n
COc1ccc(OCC(=O)Nc2ccc(C(=O)OCc3cc(=O)n4nc(C)sc4n3)cc2)cc1	13µM	x	x	x	21µM
COc1ccc2oc(C(=O)CCC(=O)O)c(N)c2c1	n	n	n	n	n
Cn1c(CN2CCCC2)nc2cc(NC(=O)c3cccs3)ccc21	n	n	n	n	u
CC1(C(=O)N2CC3(CC(c4cccc(NC(=O)CC(c5ccccc5)c5ccccc5)c4)=NO3)C[C@@H]2C(N)=O)CC1 (stereo partly specified)	n	n	n	n	n
COc1ccc(C(CCNCc2ccc(N(C)C)cc2)c2ccccc2OC)cc1 (stereo unspecified)	18.4µM	29.1µM	-101.1	u	14.6µM
COCCCNc1ccn2nc(-c3cc(OC)c(OC)c(OC)c3)cc2n1	u	n	n	n	u
O=C(O)c1ccc(NC(=O)c2cccc(N3C(=O)C4C5CCC(C5)C4C3=O)c2)cc1 (stereo unspecified)	n	n	n	n	n
Cc1cccc(CNC(=O)c2cnn(-c3nccc(-c4cccs4)n3)c2C2CC2)n1	n	x	x	x	n
CCOC(=O)c1c(C)oc2c1c(C=NC1CCS(=O)(=O)C1)c(O)c1ccccc12 (stereo unspecified)	23µM	n	n	n	21µM
Cn1nnnc1SCCNCc1ccc(Cl)cc1	n	n	n	n	n
CC(C)CCNc1nc(N)c([N+](=O)[O-])c(NCC2CCCO2)n1 (stereo unspecified)	15µM	n	n	n	u
SMILES	TDP1 cell CPT	HT1080 IDH1KD tx	IL1B secr inh	HT1080-NT tox	DT40 TDP1 no CPT
CCOC(=O)c1c(C)sc(-c2c(-c3ccc(OC)c(F)c3)[nH]c3c2c(=O)[nH]c(=O)n3C)c1O	16µM	x	x	x	16µM
C[C@H](NC(=O)c1ncn2c1C(=O)NC[C@H]2C)c1ccccc1	n	n	n	n	n
O=C1c2ccccc2CN1CCSC(=S)N1CCOCC1	n	n	u	n	n
CCCCCCCN(C(=O)CCl)c1ccccc1C	18µM	u	-106	n	15µM
O=C1Nc2cc(C(=O)NCCCN3CCCC3)ccc2S/C1=C\c1ccccc1	u	u	n	n	18µM
CN(CCOc1ccc(Cl)cc1)C(=O)c1cccc(S(=O)(=O)N2CCN(c3ccc(F)cc3)CC2)c1	7.31µM	n	n	u	5.17µM
Cc1nc2cc(-c3ccccc3)nn2c(N)c1-c1ccccc1	n	n	n	n	u
COc1ccc2c(c1C)CCC(C)(C#N)C2=O (stereo unspecified)	n	n	n	n	n
CC(C)(C)C(=O)NC(=S)NNC(=O)c1ccc(Cl)cc1Cl	u	18µM	n	9.2µM	5.8µM
O=C(Nc1ccc(F)cc1)N(CCCN1CCOCC1)Cc1cc2cc3c(cc2[nH]c1=O)OCO3	u	n	n	n	u
COc1ccc(CCNC(=O)c2ccc3c(c2)ncn3-c2ccc(C)cc2C)cc1OC	u	x	x	x	21µM
S=c1nc[nH]c2nc[nH]c12	u	1.8µM	n	2.3µM	19µM!
Cn1c(=O)c2nc(-c3ccccc3)oc2c2ccccc21	n	n	n	n	16µM
O=C(COc1ccccc1-c1ccccc1)NCc1ccco1	n	n	-51	n	n
CN(Cc1ccccc1)c1oc(-c2ccco2)nc1C#N	n	n	-71	n	n
CC1(C(=O)NCCC#N)CCN1C(=O)C1(c2ccccc2)CCCC1 (stereo unspecified)	n	n	n	n	n
COc1ccccc1C(=O)N1CCCC(c2nc(SCCN3CCOCC3)ncc2C)C1 (stereo unspecified)	n[9.04 µM]	x	x	x	u
CC(SCc1nc2sc3c(c2c(=O)[nH]1)CCCC3)C(=O)Nc1ccccn1 (stereo unspecified)	n	n	n	n	n
Cc1sc(NC(=O)Nc2ccccc2)c(C(N)=O)c1C	u	n	-76	n	n
COc1ccc(Oc2ncc3nc(C)c(=O)n(CCC#N)c3n2)cc1	n	x	x	x	n
CN(C)c1ccc(NC(=O)Nc2ccc3c(c2)c(=O)n(C)n3Cc2ccccc2)cc1	23µM	u	n	u	16µM
Nc1nc(SCC(=O)Nc2ccc(Cl)c(S(=O)(=O)N3CCOCC3)c2)n[nH]1	n	n	n	n	n
COc1c(Cl)ccc(Cl)c1C(=O)O	n	x	x	x	n
Cn1c(Cc2ccccc2)nnc1SCC(=O)Nc1ccc(N2CCOCC2)cc1	n	n	n	n	n
COc1cccc(-c2nc(CS(=O)(=O)CC(=O)Nc3ccccc3C)c(C)o2)c1	n	n	n	n	u
CC1CCN(C(=O)CCc2ccc(Oc3cc([N+](=O)[O-])cc([N+](=O)[O-])c3)cc2)CC1	u	n	-57	n	u
COc1cc(C(=O)NCCOc2ccc(C)c(C)c2)cc(OC)c1OC	n	n	n	n	n

Screens as filed in PubChem BioAssay.
